An excerpt weighted towards active compounds, which were near 12% of everything screened.
Lassa entry inh: Lassa virus entry inhibition; Lassa virus pseudotype entry inhibition, cell reporter; Potency, µM (top dose mostly 37.9 µM), for the others: at the top dose activity change, negative = inhibition, actives largely listed as inhibitors; 300,000 tested, 1.2% active; AID 540256; calls by dose curve; tested in HEK293 cells; also: potency is read from the fitted curve at half-maximal effect; % is scaled to controls: 0 for no effect and ±100 for the full control effect; nearly all actives have a fitted effect of over 50% in size
Cycloheximide cs: counter-screen hit for Shiga toxin inhibitors, cycloheximide; 300,000 tested, 12% active; AID 2314; cell reporter, cycloheximide protein synthesis inhibition counterscreen; max response, %; in the data active = max response mostly above about 13%, no sharp cut-off; inactive = mostly below about 14%; also: read at 38.3 µM for the half of the compounds with a filed dose; 0% is about no effect
MARV entry inh: Marburg virus entry inhibition; Marburg virus pseudotyped entry inhibition, cell reporter; Potency, µM (titrated, usually from 37.8 µM), for the others: at the top dose activity change, negative = inhibition, actives largely listed as inhibitors; 300,000 tested, 1.8% active; calls by dose curve; tested in HEK293 cells; also: potency is read from the fitted curve at half-maximal effect; % is scaled to controls: 0 for no effect and ±100 for the full control effect
Shiga inhibitor: inhibitors of Shiga toxin in Vero cells; Vero cells, Shiga toxin protein synthesis inhibition reporter; inhibition, % at 38.7 µM; 290,000 tested, 9.2% active; AID 2315; in the data active = inhibition mostly above about 28%, no sharp cut-off; inactive = mostly below about 43%; also: 0% is about no effect
* = called active by the depositor; ? = inconclusive; . = no result shown; [ ] = remark or other dose.

SMILES | Lassa entry inh | Cycloheximide cs | MARV entry inh | Shiga inhibitor
Cn1cnnc1SCc1ccc(C(=O)O)cc1 | 7% | -5 | -9% | -18
CC(C)(C)c1cc(NC(=O)Nc2ccccc2)no1 | . | 33* | . | 70*
CN1CCN(CC(=O)Nc2nc(-c3ccccc3)cs2)CC1 | -26% | 9 | 13% | 0
CN(C(=O)c1ccccc1F)C(c1ccccc1)c1ccccc1 | 11µM* | 1 | ? | 24
CC(C)Oc1ccc(CCC(=O)N/N=C/c2ccc3c(c2)OCO3)cc1 | ? | -2 | -17%[46.1 µM] | -3
C/C(=N\NC(=O)CSCc1ccc(Cl)cc1)c1ccc(NC(=O)c2ccccc2)cc1 | 2% | 23* | 2% | 21
COc1cc(C)ccc1OCc1cc(C(=O)N2C[C@H]3CC[C@H]2C3)no1 | . | 21* | . | 22
Cc1ccc(C)c(NC(=O)N2CCc3cc(S(=O)(=O)N4CCC(C)CC4)ccc32)c1 | -1%[46.1 µM] | . | -27%[46.1 µM] | .
COC(=O)c1ccc(NC(=O)COc2ccc3c(c2)OCO3)cc1 | 26% | 20* | -27%[46.1 µM] | -7
Cc1cccc2c1-c1sc(C(=O)Nc3cccc([N+](=O)[O-])c3C)cc1CO2 | ? | 0 | ? | 6
COc1cccc(OCc2nc3ccccc3n2CCOc2cccc(C)c2)c1 | 1%[46.1 µM] | . | -20%[46.1 µM] | .
O=C(CN1CCCC1)Nc1ccc(NC(=O)Nc2ccccc2Cl)cc1 | 28% | 25* | 23% | 50
CSc1ccc(CN(C)C(=O)c2cc3ccccc3o2)cc1 | 16% | 39* | 28%[46.1 µM] | 87*
CSc1ncccc1C(=O)Nc1cc(C)ccn1 | . | 11* | . | 18
CSc1nc2ccc(NC(=O)c3ccco3)cc2s1 | -5% | 35* | ? | 57*
Cc1nc(=O)c(-c2ccccc2)c(C)n1-c1cccc(/C=C/C(=O)O)c1 | . | -2 | . | -1
O=C(COC(=O)c1c(F)cccc1F)c1ccc[nH]1 | ? | 38* | 13%[46.1 µM] | 82*
CCCCS(=O)(=O)c1oc(-c2ccc(F)cc2)nc1S(=O)(=O)c1ccc(C)cc1 | ? | . | 10µM* | .
Cc1sc2nc(SCC(=O)Nc3ccc(Cl)c(C(=O)O)c3)[nH]c(=O)c2c1C | ? | . | 13µM* | .
CCOc1ccc(C(NC(=O)/C=C/c2ccco2)c2ccc(OC)c(OC)c2)cc1 (centres undefined) | 1% | 8 | -3% | 12
O=C(c1cccc(F)c1)N1CCN(Cc2ccco2)CC1 | ? | 3 | 38% | -3
CN=c1scc(-c2ccccc2F)n1/N=C/c1ccc[nH]1 | ? | -23 | 1µM* | -39
Cc1c(CBr)[n+](=O)c2c(n1[O-])C(Br)CCC2Br (centres undefined) | 1% | 14* | ? | 17
O=C(NC1CCCC1)c1c[nH]c2ccc(S(=O)(=O)Nc3cccc(C(F)(F)F)c3)cc2c1=O | -5%[46.1 µM] | . | 12%[46.1 µM] | .
Cc1ccc(S(=O)(=O)N2CCCC2C(=O)NCc2ccc3c(c2)OCO3)cc1 (centres undefined) | 0% | 10 | 2%[46.1 µM] | -8
SMILES | Lassa entry inh | Cycloheximide cs | MARV entry inh | Shiga inhibitor
Cc1cccc(C)c1OCc1nnc(NC(=O)CSc2ccc(Cl)cc2)s1 | -13% | -4 | ? | -8
Cc1cc(O)c(/C=N/Nc2ccc(Cl)cc2)c(=O)o1 | -10% | 2 | 18% | -5
CCN(C(=O)C1CCN(S(=O)(=O)c2cc(Br)cc3c2N(C(C)=O)CC3)CC1)c1cccc(C)c1 | -24%[46.1 µM] | . | ? | .
Nc1cccc(-c2nc3ccccc3[nH]2)c1 | ? | 22* | ? | 71*
COc1cc(C2C(C#N)=C(N)Oc3cc(O)ccc32)cc(OC)c1OC (centres undefined) | ? | 0 | 1.8µM* | -3
COc1ccccc1OCc1ccc(C(=O)NC(C)(C)C)o1 | -4% | 12* | -8% | 20
Cn1c(CCn2ccccc2=O)nc2cc(NC(=O)COc3ccccc3)ccc21 | . | 29* | . | 18
O/N=C/c1cn(-c2ccccc2)nc1-c1cccnc1 | 4% | 2 | 0.79µM* | -13
CC1(C)NC(=O)N(CCCCOc2ccc(Br)cc2Cl)C1=O | ? | 4 | ? | 13
COc1cc(NC(=O)n2ncc3cc(Cl)ccc32)cc(OC)c1 | . | 43* | . | 60*
Cc1ccc(C)c(S(=O)(=O)N2CCN(C(=O)CSc3ccccc3F)CC2)c1 | . | -3 | . | -3
CCC/C(=N\NC(=O)c1csc(C)c1C)c1cccs1 | ? | 36* | ? | 84*
COc1ccc(CN2C(=O)Cc3c2nc(N)c2c(N)nc(N4CCCCC4)c(C#N)c32)cc1 | . | -2 | . | 13
C=CCn1c(C)cc(C)c(C#N)c1=O | -10% | 0 | -1% | 34
